This passage reports Potency results from PubChem BioAssay (Tox21).

Each structure is given as a SMILES string. Inconclusive results are not listed. A number with no mark means an inactive call. The source made the active and inactive calls. Unless noted, calls follow the shape of the dose curve; as a rule, active = well fitted curve in the direction sought with a large enough effect in the repeat runs; inconclusive = weak or mixed curves; inactive = no such curve, though single readings can be large; an effect the other way counts as inactive or inconclusive.

The nature of experiment [1]: qHTS assay to identify small molecule antagonists of the estrogen related receptor (ERR) signaling pathway - cell viability counter screen (AID 1224818). Also: potency is read from the fitted curve at half-maximal effect.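 Also: viability measured after 17.5 h of compound exposure.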 An outline of the steps:
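Cells carrying the ERR pathway reporter were seeded and incubated for 6 hours before compound addition. After a 17.5-hour exposure at 37 C, live-cell protease activity was measured by CellTiter-Fluor fluorescence following 30 minutes of incubation.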
(In general: In qHTS, concentration-response curves come from the screen itself.)

Experiment [2] can be described thus: qHTS assay to identify small molecule agonists of the estrogen related receptor (ERR) signaling pathway (AID 1224820). Put shortly:
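Quantitative HTS of the LOPAC library used NTP ERR reporter cells treated 18 h at 37 C. Signal is luminescence after One-Glo addition and a 30 min room-temperature incubation.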

The test system of experiment [3] is estrogen-related receptor alpha (ERRalpha) with PGC-1alpha coactivator, human. The experiment in a line: qHTS assay to identify small molecule antagonists of the estrogen related receptor signaling pathway with the pleiotropic PPARgamma coactivator (PGC) (AID 1224821; calls by dose curve;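 also: series mostly up to about 46 µM; lower luminescence signal means antagonism of PGC/ERR signalling; nearly all actives have a fitted effect of over 50% in size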). Put shortly:
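Quantitative HTS for antagonism: PGC/ERR cells received compounds after 6 h attachment and were incubated 18 h at 37 C, with luminescence (One-Glo) as the endpoint.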

Experiment [4] is described as follows: qHTS assay to identify small molecule antagonists of the estrogen related receptor signaling pathway with the pleiotropic PPARgamma coactivator (PGC) cell viability counter screen (AID 1224822; also: potency is read from the fitted curve at half-maximal effect;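 also: viability read after 17.5 h compound exposure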). Put shortly:
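Seed PGC/ERR cells (2,000/well); incubate 6 h at 37 C/5% CO2; pin-transfer compounds in DMSO; incubate 17.5 h at 37 C; add CellTiter-Fluor; after 30 min read fluorescence.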

Experiment [5] can be described thus: qHTS assay to identify small molecule agonists of the estrogen related receptor signaling pathway with the pleiotropic PPARgamma coactivator (PGC) (AID 1224823). An outline of the steps:
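Cell-based luciferase assay in the NTP-supplied PGC/ERR line, 2,000 cells/well; 18 h compound exposure at 37 C, luminescence after One-Glo.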

Experiment [6] in a line: qHTS assay to identify small molecule antagonists of the estrogen related receptor (ERR) signaling pathway (AID 1224819; also: potency is read from the fitted curve at half-maximal effect; nearly all actives have a fitted effect of over 50% in size). Put shortly:
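Compounds dissolved in DMSO were pin-transferred onto ERR cells that had been plated 6 h earlier, and cells were then incubated 18 h at 37 C; signal was luciferase luminescence via One-Glo.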

Turning to `CC(N)[C@H](O)c1ccc(O)c(O)c1` (stereo not given in full), the Potency entry in experiment [1], in experiment [2], in experiment [3], in experiment [4] and in experiment [5] was “inactive” in each case.

Take `Cc1o[nH]c(=O)c1CC(N)C(=O)O` (stereo not given): the Potency entry in experiment [1] and in experiment [4] was “inactive” in each case.

For the molecule `CC(=O)[C@H]1CCC2C3CC[C@H]4C[C@H](O)CC[C@]4(C)C3CC[C@@]21C` (stereo not given in full), the Potency result in experiment [1], in experiment [2], in experiment [3], in experiment [4] and in experiment [5] was “inactive” throughout.

Regarding `COc1ccc2[nH]c3c(c2c1)CCNC3`, the Potency entry in experiment [1], in experiment [2], in experiment [3], in experiment [4] and in experiment [5] was “inactive” throughout.

With `COC(=O)[C@@H](N)CCCN=C(N)N[N+](=O)[O-]`, the Potency result in experiment [1] and in experiment [4] was “inactive” throughout.

For `c1ccc2c(c1)[I+]c1ccccc1-2`, the Potency in experiment [6] is 0.031 µM (active). Also, in experiment [2], the Potency entry was “inactive”.

In the case of `NC1CC1c1ccccc1` (stereo not given), the Potency entry in experiment [1] and in experiment [4] was “inactive” throughout.

Turning to `CNc1ccc2oc(C[C@H]3O[C@@]4(CC[C@H]3C)O[C@H]([C@H](C)C(=O)c3ccc[nH]3)[C@H](C)C[C@H]4C)nc2c1C(=O)O`, the Potency was 10.6 µM (active) in experiment [1] and 9.44 µM (active) in experiment [4]. Further, the Potency entry in experiment [2] was “inactive”.

As for `CN1CCc2cc(O)cc3c2[C@H]1Cc1ccc(O)c(O)c1-3`, the Potency result in experiment [1], in experiment [2], in experiment [3] and in experiment [5] was “inactive” in each case.
